D2 PAM-1: HTS Assay for Positive Allosteric Modulators of the Human D2 Dopamine Receptor: Primary Screen for Potentiators; AID 485347, 2010; potentiation, % at 10 µM; 340,000 compounds, 0.34% hits; D(2) dopamine receptor (Homo sapiens), P14416; HEK293 T-REx D2, calcium flux, EC20 dopamine potentiation;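 active = potentiation over 3 SD above the plate norm, cut at about 30% in these data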
Target sequence (P14416 whole entry, looked up): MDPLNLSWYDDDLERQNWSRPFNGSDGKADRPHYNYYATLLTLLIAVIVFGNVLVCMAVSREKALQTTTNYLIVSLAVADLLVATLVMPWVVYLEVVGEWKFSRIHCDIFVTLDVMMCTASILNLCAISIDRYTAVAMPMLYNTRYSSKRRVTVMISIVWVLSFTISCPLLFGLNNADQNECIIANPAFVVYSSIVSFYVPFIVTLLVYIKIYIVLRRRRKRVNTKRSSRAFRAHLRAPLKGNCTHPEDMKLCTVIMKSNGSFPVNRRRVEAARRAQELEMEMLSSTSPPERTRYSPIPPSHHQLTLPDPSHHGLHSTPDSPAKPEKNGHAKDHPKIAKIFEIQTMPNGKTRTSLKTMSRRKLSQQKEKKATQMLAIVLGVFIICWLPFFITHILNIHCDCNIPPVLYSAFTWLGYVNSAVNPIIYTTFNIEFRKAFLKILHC
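Potentiation of an EC20 dopamine calcium response measured kinetically over 180 s, after a preceding 180 s compound-only read flagging agonists. Cells: inducible Hek293 Trex D2 line, 4000/well, cultured overnight at 30 C before dye loading.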
D2 PAM-2: Beta-Arrestin HTS for Positive Allosteric Modulators of the Human D2 Dopamine Receptor: Potentiators; D(2) dopamine receptor (Homo sapiens), P14416; DiscoveRx D2 beta-arrestin cells, luminescence, 90 min; 100% = 57 uM dopamine signal; potentiation, % (no concentration beside the values); 360,000 compounds, 0.23% hits; AID 624464, 2012; in the data active = potentiation above about 50%; inconclusive = mostly about 30% to 49%
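PathHunter beta-arrestin assay in DiscoveRx D2 cells. Compounds were added with an EC20 of dopamine (50 nM final) for 90 min at 37 deg C. Luminescence was read 1 h after detection reagent, with 57 uM dopamine as the EC100 control.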
D2 antag: HTS Assay for Allosteric Antagonists of the Human D2 Dopamine Receptor: Primary Screen for Antagonists; D(2) dopamine receptor (Homo sapiens), P14416; HEK293 TREx D2 cells, calcium flux, dopamine EC80; inhibition, % at 10 µM; 340,000 compounds, 2% hits; AID 485344, 2010; in the data active = inhibition above about 30%; inactive = below that, where a call was filed
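Compounds are added to dye-loaded, induced HEK293 T-REx cells coupled to calcium release via D2; after a 3 min kinetic read an EC80 dopamine stimulus is given and fluorescence is recorded for 3 more min.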
D2 ag-1: HTS Assay for Allosteric Agonists of the Human D2 Dopamine Receptor: Primary Screen for Agonists; D(2) dopamine receptor (Homo sapiens), P14416; HEK293 T-REx D2 cells, calcium flux agonist mode; activation, % at 2 µM; 340,000 compounds, 0.53% hits;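 active = activation over 3 SD above normal in the single-dose calcium agonist read, cut at about 30% in these data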
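Agonism scored from kinetic calcium signal (1 read/sec, 180 s) following compound pin transfer, after a 10 s baseline. Cells: HEK293 Trex line expressing inducible D2 receptor coupled to calcium, dye-loaded after overnight culture at 30 C.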
D2 ag-2: Beta-Arrestin HTS for Positive Allosteric Modulators of the Human D2 Dopamine Receptor: Agonists; activation, % (no concentration beside the values); DiscoveRx PathHunter D2 beta-arrestin, luminescence, 90 min; 100% = 57 uM dopamine signal; AID 624465, 2012; 360,000 compounds, 0.084% hits; in the data active = activation above about 40%; inconclusive = between about 15% and that limit
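Agonist mode: compounds alone added to overnight-plated D2 PathHunter cells for 90 min at 37 C, with 57 uM final dopamine (EC100) defining full response. Beta-arrestin recruitment detected by chemiluminescent reagent, read after 1 h at ambient temperature.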
Large screens that a line does not name were inactive; ! = repeats disagree. Most compounds without a hit are left out; they make up all but 2.4% or so of the library.

CC(C)(C)OC(=O)NC1CC2CCCC(C1)N2Cc1ccccc1 (configuration not stated)	D2 antag 60
COc1ccccc1N(C)S(=O)(=O)c1ccc(C(=O)NCc2ccc3c(c2)OCO3)cc1	none
C/C(=N\NC(=O)c1ccc(C(=O)N/N=C(\C)c2ccco2)o1)c1ccco1	none
Oc1oc(-c2ccccc2)nc1C=NCc1ccncc1	D2 antag 31
Cc1sc2ncn(CC(=O)NCc3ccccn3)c(=O)c2c1S(=O)(=O)N1CCOCC1	D2 PAM-1 49
CC(C)OCCCNc1nc(Cl)nc2c1cnn2C	none (no result: D2 PAM-1, D2 antag, D2 ag-1)
CC(NC(=O)COC(=O)CCc1ccccc1)c1ccccc1 (configuration not stated)	D2 antag 35
COc1ccc(NC(=O)Nc2nnc(-c3ccccc3F)s2)cc1	D2 antag 41.3
CCN(CC)C(=O)C1=C(C)NC(=S)NC1c1cccs1 (configuration not stated)	D2 antag 31
Cc1ccc(C2(c3ccc(C)cc3)NC(=O)N(CC(=O)NCCCN3CCCC3=O)C2=O)cc1	none (no result: D2 PAM-1, D2 antag, D2 ag-1)
CCOc1ccc(NC(=O)N(c2ccccc2)c2ccccc2)cc1	none
CN1CCN(S(=O)(=O)c2cccc(C(=O)NC3(C)CCS(=O)(=O)C3)c2)CC1 (configuration not stated)	D2 PAM-1 41
Cc1ccc(C(=O)N/C(N)=N/c2nc3ccccc3o2)cc1	D2 antag 53
COc1cccc(/C=C/C(=O)Nc2cccc(C(C)=O)c2)c1OC	none
CCOc1ccccc1OCCCC(=O)NNC(=O)c1nn(C)c(=O)c2ccccc12	none
Cc1cc(C(=O)O)n(C(C)(C)C)n1	none
O=C(c1ccccc1CCc1ccccc1)N1CCN(c2ccccn2)CC1	none (no result: D2 PAM-1)
O=C(CCN1CCc2ccccc2C1)Nc1cccc(F)c1	D2 antag 60 (no result: D2 PAM-1)
O=c1[nH]nc(CNc2ccc(C(F)(F)F)cc2)c2ccccc12	none
CC1CCN(CCOCCOc2ccc(Cl)cc2Br)CC1	D2 antag 69
COC(=O)c1c(NC(=O)C(=O)NCC2CCCO2)sc2c1CC(C)(C)OC2 (configuration not stated)	D2 antag 36
COc1cc(C)nc(SCC(N)=O)n1	D2 antag 33 (no result: D2 PAM-1)
O=S(=O)(Cc1ccccc1)Nn1cnnc1	D2 antag 31
O=C(NCc1ccco1)C1OCCc2ccccc21 (configuration not stated)	none
COc1cccc(-c2csc(N3CCN(C(=S)Nc4cccc(C)c4)CC3)n2)c1	D2 antag 86
COC(=O)c1ccccc1S(=O)(=O)N1CCC(NC(=O)c2ccccc2)CC1	none
Cc1ccc(-n2ncc3c(=O)n(CC(=O)NCc4ccco4)cnc32)cc1	D2 PAM-1 31
Cc1ccccc1S(=O)(=O)N1C[C@H]2CON(C)[C@H]2C[C@H]1c1cccc(Br)c1	none (no result: D2 PAM-1, D2 PAM-2, D2 antag, D2 ag-1)
O=C(NCCc1ccc(Cl)cc1)Nc1ccc(F)cc1	D2 ag-2 inconclusive (no result: D2 PAM-1, D2 antag, D2 ag-1)
COc1ccc(NS(=O)(=O)c2cc3c(cc2C)NC(=O)CO3)c(OC)c1	D2 ag-1 38!
Cc1nn(-c2ccccc2)c(C)c1C(=O)OCC(=O)N(C)C1CCS(=O)(=O)C1 (configuration not stated)	D2 antag 38
Cc1ccc(-n2nc(C)c(C(=O)NCCCN3CCN(c4ccccc4F)CC3)c2-n2cccc2)cc1	none (no result: D2 PAM-2, D2 antag, D2 ag-2)
Cc1cc2nnc(SCC(=O)N3C(C)CCCC3C)n2c(N)n1 (configuration not stated)	D2 PAM-1 37, D2 antag 30
c1cc2c(cc1C1=Nn3c(nnc3C3CCCCC3)SC1)OCO2	D2 antag 33
Cc1occc1-c1nnc(-c2cc([N+](=O)[O-])cc([N+](=O)[O-])c2)o1	D2 PAM-2 66, D2 ag-2 inconclusive
Clc1ccc(-c2nnc(SCc3nc(-c4ccccc4)no3)o2)cc1	D2 antag 41
O=C1C=C(O)CC(c2ccc(Cl)cc2)C1 (configuration not stated)	none
Cc1cc(C(=O)COC(=O)/C=C/c2ccc(F)cc2)c(C)n1C	none
CCOc1ccc2oc(-c3ccccc3)c(C(=O)N3CCN(C)CC3)c2c1	none
O=C(Cn1c(=O)n(Cc2ccco2)c(=O)c2oc3ccccc3c21)Nc1ccc(F)c(Cl)c1	none (no result: D2 PAM-2, D2 antag, D2 ag-2)
CCc1ccc(OCC(=O)N/N=C(\C)c2ccc(O)cc2O)cc1	D2 antag 44.9
Cc1ccc(S(=O)(=O)c2cn(Cc3ccccc3)c3cc(N4CCCCC4)c(F)cc3c2=O)cc1	none (no result: D2 PAM-2, D2 antag, D2 ag-2)
C=CCc1cccc2cc(C(=O)NCCc3c(C)[nH]c4c(C)cccc34)c(=O)oc12	none (no result: D2 PAM-2, D2 antag, D2 ag-2)
CCOc1ccc(CC(=O)N/N=C(\C)c2cccnc2)cc1OCC	none
COC(=O)c1cc(NC(=O)CSc2nnc(CN3CCOCC3)n2C)ccc1Cl	none
Cc1ccc(CNC(=O)c2cc(-c3ccccc3C)nn2CC2CC(c3cccnc3)=NO2)cc1 (configuration not stated)	none (no result: D2 PAM-1, D2 antag, D2 ag-1)
COc1ccc(OCC(=O)Nc2ccc3oc(-c4ccncc4)nc3c2)cc1	none
CC(C)N(c1ccccc1)c1ccc(NC(=S)NCCN(C)C)cc1	D2 antag 82.5
CC(C)C(=O)Nc1nnc(Cc2ccccc2)s1	D2 antag 30.3
CCCC[C@H](CC(=O)c1ccccc1)[C@@H](OC(C)=O)C(=O)Oc1c(C(C)C)cccc1C(C)C	none
COCCCn1c(C)cc(C(=O)COC(=O)CCc2nc3ccccc3c(=O)[nH]2)c1C	D2 antag 31
Clc1ccc(Cl)c(OCCN2CCCC2)c1	D2 antag 47
COc1ccc(/C=N/NC(=O)c2cc(-c3ccccc3OC)nc3ccccc23)cc1COC(C)=O	none

Source: PubChem (National Center for Advancing Translational Sciences (NCATS))
